Hits are enriched below; roughly 3.4% of the tested compounds scored in any of these assays.
MITF inh = blocks human microphthalmia-associated transcription factor; inhibition, % at 2.6 µM; O75030; AlphaScreen MITF homodimerization, bead proximity signal; 650,000 tested, 0.91% active; in the data active = inhibition above about 50%
FBW7 activator = activators of human E3 ligase FBW7. Q969H0. AlphaScreen FBW7–phospho-cyclin E peptide binding, activator screen. 650,000 tested, 0.13% active. AID 1259310. normalized activity (activation), % at 26.1 µM; in the data active = normalized activity above about 1.9%;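 also: purified mutant Fbw7 with reduced substrate affinity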
Target sequence (Q969H0 whole entry, looked up): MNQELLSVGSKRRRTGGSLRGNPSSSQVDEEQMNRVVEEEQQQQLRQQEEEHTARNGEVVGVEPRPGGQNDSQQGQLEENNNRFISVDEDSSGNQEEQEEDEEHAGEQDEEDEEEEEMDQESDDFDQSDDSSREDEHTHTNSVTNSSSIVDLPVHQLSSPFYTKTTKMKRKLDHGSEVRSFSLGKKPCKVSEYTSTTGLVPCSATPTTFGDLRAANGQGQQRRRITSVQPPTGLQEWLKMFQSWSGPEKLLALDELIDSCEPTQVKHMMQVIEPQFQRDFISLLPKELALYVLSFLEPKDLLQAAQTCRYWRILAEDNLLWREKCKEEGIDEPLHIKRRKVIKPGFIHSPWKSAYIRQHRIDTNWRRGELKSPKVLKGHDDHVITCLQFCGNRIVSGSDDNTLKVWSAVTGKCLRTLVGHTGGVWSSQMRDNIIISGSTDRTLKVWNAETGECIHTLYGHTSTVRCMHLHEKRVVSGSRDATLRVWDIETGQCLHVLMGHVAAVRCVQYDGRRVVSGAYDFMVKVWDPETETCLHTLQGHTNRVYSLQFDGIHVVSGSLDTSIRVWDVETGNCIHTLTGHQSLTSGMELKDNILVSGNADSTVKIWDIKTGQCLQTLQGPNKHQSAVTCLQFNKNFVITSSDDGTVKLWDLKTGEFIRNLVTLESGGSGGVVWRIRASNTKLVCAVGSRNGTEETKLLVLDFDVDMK
TEAD-YAP block = TEAD-YAP interaction inhibition; HEK-TIYL cells, TEAD-Gal4/YAP UAS-luciferase luminescence; inhibition, % at 9.12 µM; 640,000 tested, 1.4% active; AID 1259422; in the data active = inhibition above about 32%
GPR151 activ = activates the human receptor GPR151 | 650,000 tested, 1% active | PathHunter beta-arrestin GPR151 cells, luminescence | Q8TDV0 | activation, % at 11.2 µM | AID 1508602; in the data active = activation above about 4.9%
Hits are given with their value; - = inactive.

SMILES	MITF inh	FBW7 activator	TEAD-YAP block	GPR151 activ
O=C1COc2cc(S(=O)(=O)N3CCC(C(=O)NCc4ccccc4)CC3)ccc2N1	-	-	-	-
CCC(=O)Nc1ccc(C2=Nn3c(COc4ccc(OC)cc4)nnc3SC2)cc1	-	-	48	-
O=C(Cc1ccc(N2CCC(NCCn3ccnc3)CC2)cc1)NCc1ccccc1	-	-	47.0	-
OC1CCN(Cc2cccc(F)c2)CC1	-	-	-	-
Clc1ccc(C(c2ccccc2)N2CCN(CCCc3c[nH]c4ccccc34)CC2)cc1 (configuration not stated)	-	-	-	-
O=C1NC2(CCN(C(=O)C3(c4ccc(Cl)cc4)CC3)CC2)Oc2ccccc21	-	-	-	-
CCOC(=O)c1sc(NC(=O)C(C)Sc2nnc(CNC(=O)Cc3ccccc3)n2Cc2ccccc2)c(C(=O)OCC)c1C (configuration not stated)	-	-	-	-
O=C1NC(=Nc2ccc(F)cc2)S/C1=C\c1ccco1	-	-	-	-
c1nc(Nc2ccc(N3CCOCC3)cc2)c2[nH]c(NCCN3CCOCC3)nc2n1	-	-	-	-
COc1cccc(OCC(=O)Nc2nccs2)c1	-	-	36.9	-
CCOc1ccc(C(=O)COC(=O)c2ccccc2[N+](=O)[O-])cc1	-	-	-	-
CCOC(=O)c1c(N)sc(C(=O)Nc2ccc(OC)cc2)c1C	-	-	41.7	-
C=CCn1c(SCC(=O)Nc2sccc2C(N)=O)nnc1-c1ccccc1	-	-	-	-
Cc1ccc(N2C(=O)C3C4CC(=O)C(c5ccccc54)C3C2=O)cc1 (configuration not stated)	-	-	-	-
COc1cccc(C2N(c3ccccc3)N=C(C(C)=O)N2c2ccc(C)c(C)c2)c1OCc1ccccc1 (configuration not stated)	-	-	54.0	-
C=CCNc1cc(-c2ccccn2)nc(-c2ccccn2)n1	115.0	-	49.5	-
Cc1ccccc1Oc1nc2c(C)cccn2c(=O)c1/C=C(\C#N)C(=O)NC1CCCC1	-	-	-	-
COc1cc2nc(Oc3ccccc3)nc(Nc3ccccc3)c2cc1OC	-	-	38	-
Cc1nn(C2CCS(=O)(=O)C2)c(Cl)c1/C=C/c1nc2ccccc2s1 (configuration not stated)	-	-	95	-
Cc1[nH]c(=O)[nH]c(=O)c1NC(=O)c1sc2nc3ccc(C(C)C)cc3cc2c1N	-	-	79	-
COc1cc(C=O)cc(OC)c1OC(=O)c1cccc([N+](=O)[O-])c1	-	-	-	-
CC(C)OCCNC(=O)c1cc(COc2ccc3ncccc3c2)on1	-	-	-	-
COc1cc(Nc2nc(Nc3ccnn3C)nc3c2ncn3-c2ccsc2)cc(OC)c1OC	-	-	63	-
CCCOc1ccc(N/C(N)=N/c2nc(C)cc(C)n2)cc1	-	-	35	-
CCOC(=O)C1=C(O)/C(=C\c2cc(Br)ccc2OC)N=C1C	-	-	-	-
SMILES	MITF inh	FBW7 activator	TEAD-YAP block	GPR151 activ
c1cnc(Nc2nc(Nc3ccc4c(c3)OCO4)c3[nH]cnc3n2)cn1	-	20	-	-
COc1ccc(OC)c(NC(=O)CNC(=O)c2nn(-c3ccc(OC)c(Cl)c3)c(=O)c3ccccc23)c1	-	-	36	-
C=CCOc1ccc(C=C2C(=O)N(C)C(=S)N(C)C2=O)cc1I	-	-	-	-
Clc1cnc(Nc2ccc(-n3cnc(N4CCOCC4)n3)cc2)nc1-c1ccno1	-	-	-	-
N#Cc1ccccc1NC(=O)c1ccc(S(=O)(=O)N2CCCC2)cc1	-	-	-	-
O=[N+]([O-])c1ccc(CN2CCOCCOCCOCCOCCOCC2)cc1	-	-	-	-
COc1cc(CN2CCN(S(=O)(=O)c3ccc(F)cc3)CC2)cc(OC)c1O	-	-	-	-
N/C(=N\OC(=O)c1ccccc1F)c1ccccn1	-	-	82	-
CCCNC(=O)C1CCN(C(=O)N2CC(C)Oc3ccccc32)CC1 (configuration not stated)	-	-	-	-
CCOC(=O)c1ccc(NC(=O)CN2C(=O)CSCC2=O)cc1	-	-	-	-
COc1ccc(-c2nc3ccccc3c(=O)n2NCc2ccc(O)cc2)cc1OC	-	-	40	-
COc1cc(OC)c(OC)cc1/C=C1\N=C(c2c(-c3ccccc3)noc2C)OC1=O	-	-	-	-
CC(=O)Nc1nc2ccc(NC(=O)c3c([N+](=O)[O-])cnn3C)cc2s1	-	-	53.0	-
COc1ccc(C2(C(=O)N3CCC(Nc4nc5c(c(=O)[nH]4)CCC5)CC3)CC2)cc1	-	1.9	-	-
Oc1ccc(Br)cc1C1CC(c2cccc(Br)c2)=NC(c2ccc(F)c(Br)c2)N1 (configuration not stated)	-	-	31.9	-
CC1C(=O)NN=C1C(=O)N/N=C\c1cccnc1 (configuration not stated)	-	-	35	-
COc1ccc(Cl)cc1NC(=O)CN1CCN(C)CC1	-	-	-	-
C(=N\Nc1cccc2cccnc12)/c1ccccn1	-	-	-	-
O=C(O)C1c2ccccc2CCN1S(=O)(=O)c1cccc2nsnc12 (configuration not stated)	-	-	-	-
COc1cc(C2C3=C(CC(C)(C)CC3=O)OC3=C2C(=O)CC(C)(C)C3)ccc1OC(=O)Nc1cccc(Cl)c1	-	-	-	-
Cc1cc(C)c(S(=O)(=O)Nc2ccc3c(c2)N(C(=O)C(C)C)CCC3)cc1C	-	-	45.6	-
O=C(Nc1nnc(C23CC4CC(CC(C4)C2)C3)s1)c1ccco1	-	1.9	-	-
CCC(=O)NNC(=O)CSc1nnc2c3c(C)c(C)sc3nc(C(C)C)n12	-	-	-	-
Cc1ccccc1-n1c(SCC(=O)Nc2nccs2)nnc1-c1ccncc1	-	-	-	-
NNC(=O)/C(=C/c1ccc2c(c1)OCO2)NC(=O)c1ccccc1Cl	-	-	-	-
SMILES	MITF inh	FBW7 activator	TEAD-YAP block	GPR151 activ
CCCC[n+]1ccc(/C=C2\C=Cc3ccccc3N2CC)c2cc(C)ccc21	72.0	-	92.1	-
CCNc1nc(Nc2ccc3c(c2)OCO3)c2[nH]cnc2n1	-	-	-	-
Cc1nc2sccn2c1C(=O)N1CCN(c2cccc(C(F)(F)F)c2)CC1	-	-	57.6	-
CCOc1ccc(-n2c(-c3ccc(OC)cc3)c[n+]3c2CCCCC3)cc1	-	-	85	-
O=C(CN1CCCC1)Nc1ccccc1	-	-	-	-
CCOc1ccc(OCc2cccc(C(=O)OC)c2)cc1	-	-	85.1	-
CCc1ccc2sc(N3CCC(C(=O)NC4CCCC4)CC3)nc2c1	-	-	65	-
CN1C(=O)C(C)(C)COc2cc(NC(=O)Nc3ccc4c(c3)OCO4)ccc21	-	-	-	-
